TGFb inhibitor: inhibitors of TGF-b signaling | HepG2 CAGA-GFP TGF-b/SMAD3 reporter, GFP fluorescence, 18 h; TGF-beta stimulated, 500 pg/mL final | Potency, µM (titrated, usually from 46.1 µM), actives largely listed as inhibitors | actives 1.2% (n = 410,000) | AID 588855; also: nearly all actives have a fitted effect of over 65% in size
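Smad-responsive CAGA-GFP expression was quantified in HEPG2 cells exposed to compounds and 500 pg/mL final TGF-beta for 18 h at 37 degrees C; unstimulated wells defined full inhibition.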
HT1080 IDH1KD tx: toxicity to HT-1080 IDH1 knockdown cells (counter line). HT-1080 IDH1 knockdown viability, ATP luminescence, 48 h. Potency, µM (highest dose often 46.1 µM), actives largely listed as cytotoxic. actives 2% (n = 360,000)
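IDH1KD HT-1080 cells, 750/well, RPMI + 5% FBS; compound pinned after 2 h settling; 48 h, 37 °C; CellTiter-Glo luminescence; % activity normalised to DMSO and no-cell wells; curves fitted, classed by r2 and efficacy.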
DT40 TDP1 CPT: growth inhibition of DT40 Tdp1-/-;hTDP1 cells with camptothecin (screen for TDP1 inhibitors). chicken DT40 Tdp1-/-;hTDP1 cells + 20 nM CPT, ATP luminescence, 48 h. Potency, µM (top dose mostly 46.2 µM), usual class: inhibitors. actives 12% (n = 420,000); also: nearly all actives have a fitted effect of over 55% in size
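Cell growth measured by CellTiter-Glo luminescence after a minimum 48 h, 37 C compound exposure with 20 nM CPT in Tdp1-knockout DT40 cells stably expressing hTDP1, seeded 400/well; qHTS titration format.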
HT1080NT lethal: kills 2HG-producing HT-1080-NT fibrosarcoma cells; HT-1080-NT fibrosarcoma viability, CellTiter-Glo ATP luminescence, 48 h; Potency, µM (highest dose often 46.1 µM), actives largely listed as cytotoxic; actives 1.6% (n = 360,000);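 also: NT is the 2HG producing partner of a matched IDH1 knockdown line; nearly all actives have a fitted effect of over 55% in size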
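Luminescent CellTiter-Glo readout after 48 hours of compound exposure at 37 degrees C defined viability of HT-1080-NT cells. Activity was normalized to DMSO wells and cell-free media wells; concentration-response curves were fitted and assigned curve classes.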
HepG2 viability: kills HepG2 cells in TGF-b inhibitor counter-screen | HepG2 CAGA-GFP viability, ATP luminescence, 18 h | Potency, µM (titrated, usually from 46.1 µM), usual class: cytotoxic | actives 0.76% (n = 410,000)
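CellTiter-Glo luminescence gave cytotoxicity after 18 hours at 37 degrees C. The cells were HepG2 CAGA-GFP in 1% FBS DMEM, stimulated with 500 pg/mL TGF-beta after compound addition. %Activity was normalised to no-cell wells (complete cell-killing) and DMSO (no toxicity), and curves were fitted and classified.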
DT40 TDP1 no CPT: qHTS for Inhibitors of human tyrosyl-DNA phosphodiesterase 1 (TDP1): qHTS in cells in absence of CPT; Potency, µM (series often up to 46.2 µM), usual class: inhibitors; DT40 Tdp1-/- hTDP1 cells, no CPT, ATP luminescence, 48 h; actives 15% (n = 420,000); also: nearly all actives have a fitted effect of over 55% in size
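A cellular qHTS used chicken DT40 cells lacking endogenous Tdp1 but carrying stably transfected human TDP1. Compounds were applied without camptothecin, and cell growth kinetics were judged by ATP-dependent luminescence after ≥48 hr.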
Hits are given with their value; . = inactive; ? = inconclusive; / = no result given; ! = a repeat was not active; [ ] = remark or other dose. Most compounds without a hit are left out; they make up all but 17% or so of the library. Calls follow the shape of the dose curve; as a rule, active = well fitted curve in the direction sought with a large enough effect; inconclusive = small, poorly fitted or top-dose-only effect, or another doubt; inactive = no such curve, though single readings can be large; an effect the other way counts as inactive or inconclusive.

SMILES	TGFb inhibitor	HT1080 IDH1KD tx	DT40 TDP1 CPT	HT1080NT lethal	HepG2 viability	DT40 TDP1 no CPT
Cc1ccc(C(=O)NNC(=O)CCCCC(=O)NNC(=O)c2ccc(C)cc2)cc1	.	.	.	.	.	.
O=C(NCc1ccccc1)C(c1ccccc1)n1c(-c2ccccn2)nc2ccccc21 (stereo unspecified)	/	?	.	.	/	.
COc1ccc(OC)c(/C=N/NC(=O)CC2C(=O)NN=C2C)c1 (stereo unspecified)	.	.	.	.	.	.
Clc1ccc(OCCOCCOc2cccc3cccnc23)c(Br)c1	?	?	23µM	?	16µM	?
CC(C)CC1NC(=S)N(C2CCCCC2)C1=O (stereo unspecified)	.	.	8.2µM	.	.	15µM
O=C(Nc1ccc(OC(F)(F)F)cc1)c1ccc2nc[nH]c2c1	.	.	.	.	.	?
COc1ccc(OC)c(N(CC(=O)Nc2cccnc2)S(=O)(=O)c2ccc(C)cc2)c1	.	?	16µM	?	.	?
O=S(=O)(c1cccc(NC(=S)Nc2ccc(Br)cc2Cl)c1)N1CCOCC1	.	.	16µM	.	.	29µM
COc1ccc(N2CCN(C(=O)c3cc4c(-c5ccccc5F)nn(C)c4s3)CC2)cc1	?	/	?	/	.	9.2µM
COc1ccc(Nc2nc(N3CCCC3)c3ccccc3n2)cc1	?	.	2.6µM	.	.	3.3µM
O=S(Cc1ccccc1)CC(O)(c1ccccc1)c1ccccc1 (stereo unspecified)	.	.	.	.	.	.
CCCOC(=O)c1cccc(Nc2nc(-c3cccnc3)nc3ccccc23)c1	18µM	?	9.2µM	26µM	16µM	3.3µM
CCc1[nH]nc(C(=O)N/N=C/c2ccncc2)c1C	.	.	.	.	.	.
COC(=O)[C@@]12C[C@@H](CC(=O)N3CCSCC3)C(=O)N(Cc3ccco3)C1=CCC(C)(C)C2	/	.	.	.	/	?
CCOC(=O)C/C(C)=N/NC(=O)C1CC1(c1ccccc1)c1ccccc1 (stereo unspecified)	.	.	.	.	.	.
CCCCNC(=O)C1(C)CCCCN1C(=O)c1cc2ccccc2s1 (stereo unspecified)	.	.	8.2µM	.	.	14.6µM
COc1ccc(OC)c(NC(=O)Cn2c(C)nc3ccccc3c2=O)c1	.	.	.	.	.	.
CCNc1ncc2nc(-c3cccs3)c(=O)n(Cc3cccc(OC)c3)c2n1	/	/	.	/	/	.
CCN(CC)c1ccc(C(=O)O)cc1	.	.	.	.	.	.
CCn1cc(C(=O)O)c(=O)c2cc(F)c(N3CCN(S(=O)(=O)c4ccc(NC(=O)OC)cc4)CC3)cc21	.	.	18.4µM	.	.	18.4µM
CC(C)NC(=S)N/N=C/c1cc(Br)ccc1O	?	?	4.6µM	?	.	4.6µM
CC(C)NC(=O)C1C(c2ccc(C(F)(F)F)cc2)=Nc2ccccc2N1C(=O)c1cccc(C(F)(F)F)c1 (stereo unspecified)	/	.	?	.	/	?
Cc1ccc2nc(-c3cccnc3)c(Nc3ccc(C(C)C)cc3)n2c1	.	/	.	/	.	.
FC(F)(F)c1nc(NCc2cccnc2)c2ccccc2n1	.	.	?	.	.	23µM
Cc1c(C(=O)OC2CCCC2)[nH]c2c1C(=O)CC(c1ccc(C(C)(C)C)cc1)C2 (stereo unspecified)	.	/	18µM	/	.	?
SMILES	TGFb inhibitor	HT1080 IDH1KD tx	DT40 TDP1 CPT	HT1080NT lethal	HepG2 viability	DT40 TDP1 no CPT
CCc1ccc(-n2c(=O)c3cccnc3n2CC(=O)Nc2ccccc2C(F)(F)F)cc1	?	/	?	/	11.2µM	?
CC1(Cc2ccc(C(F)(F)F)o2)C(=O)Nc2cc(-c3ccc(F)cc3F)ccc21 (stereo unspecified)	?	?	?	?	20µM	4.6µM
COc1cccc2sc(Nc3nc4ccc(NC(C)=O)cc4s3)nc12	?	?	?	?	.	?
CCCCOC(=O)c1ccc(NC(=O)c2ccccc2OC)cc1	.	.	21µM	.	.	?
Cc1cccc(C)c1Nc1ncccc1C(=O)O	/	/	.	/	/	.
Cc1ccc(C(=O)N2CCN(c3ccc(NC(=O)COc4ccccc4C)cc3)CC2)cc1	.	.	4.1µM	.	.	5.2µM
CCOC(=O)C1(C)CCCN1C(=O)c1cc(F)ccc1C (stereo unspecified)	.	.	?	.	.	.
Oc1ccc(-c2nc3cnccn3c2Nc2ccc3c(c2)OCCO3)cc1	.	.	.	.	.	.
COC1CCCN(C(=O)c2ccc3oc(Cc4ccc(Cl)cc4)nc3c2)C1 (stereo unspecified)	.	.	.	.	.	?
Cn1c(SCC(=O)c2ccccc2)ncc(C(=O)Nc2ccccc2)c1=O	.	.	?	.	.	21µM
O=C1NC(NS(=O)(=O)c2ccccc2)(C(F)(F)F)C(=O)N1Cc1ccccc1 (stereo unspecified)	.	.	.	.	.	.
O=C(Nc1cc(S(=O)(=O)N2CCOCC2)ccc1N1CCOCC1)c1cc2c(s1)CCC2	.	.	.	.	.	23µM
Cc1ccc2nc(NC(=O)C3CCN(S(=O)(=O)c4cccc5nsnc45)CC3)sc2c1	?	.	?	.	.	?
CCN(CC)C(=O)CSc1nc(-c2cccs2)cc(-c2cccs2)c1C#N	.	.	23µM	.	.	?
Cn1cc(CN2CCCC(C(=O)Nc3cccc(-c4cc5ccccc5[nH]4)c3)C2)cn1 (stereo unspecified)	?	29µM	?	?	.	?
c1ccc(-c2nc(NC3CC3)nc(-n3ccnc3)n2)cc1	.	.	.	.	.	?
CCOC(=O)C1CCN(C(=O)Nc2cccc(Cl)c2)CC1	.	.	.	.	.	.
COc1ccc(C)cc1NC(=O)C(Sc1nnnn1C)c1ccccc1 (stereo unspecified)	.	.	.	.	.	.
Cc1cc2c(cc1C)-c1nnnn1C(N1CCCC1)C(=O)N2 (stereo unspecified)	/	.	?	.	/	?
CCOC(=O)C(=C1Nc2ccccc2N1)n1c(-c2cccnc2)nc2ccccc21	/	.	12µM	.	/	?

Screening data from PubChem.
